Reference: PubChem BioAssay
For some of these results: Potency and affinity values are given separately. Activity calls are given as the source filed them. Unless noted, no rule for the calls is given here.

How the values were obtained:
[1] = antimalarial activity against Dd2 strain (AID 2302;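 active = growth inhibition above 50% at the single 2 µM test dose, taken to imply half-maximal potency below 2 µM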;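 also: 0% = DMSO untreated growth and 100% = chloroquine plus artemisinin killed control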); settings: P. falciparum Dd2 in RBCs, LDH growth readout, 72 h; at 2 µM; active compounds read high
[2] = human hepatoma cell viability loss – ATP luminescence, cytotoxicity control for P. falciparum antimalarial project, primary screen (AID 2303;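 active = inhibition above 50%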;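 also: 0% = DMSO wells and 100% = digitonin-killed cells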); settings: HepG2 viability, 24-48 h, at 10 µM, active compounds read high
[3] = biological target: L-lactate dehydrogenase (Plasmodium falciparum (isolate CDC / Honduras)) (UniProt Q27743); experiment: PfLDH activity inhibition – cell lysate, 3D7 strain, counter-screen for P. falciparum growth inhibition project (AID 2304);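 also: 0% = vehicle and 100% = reference inhibitor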; settings: P. falciparum 3D7 crude extract, LDH APAD/NBT absorbance; at 2 µM; active compounds read high
L-lactate dehydrogenase (Plasmodium falciparum (isolate CDC / Honduras)), sequence (Q27743 whole entry, looked up): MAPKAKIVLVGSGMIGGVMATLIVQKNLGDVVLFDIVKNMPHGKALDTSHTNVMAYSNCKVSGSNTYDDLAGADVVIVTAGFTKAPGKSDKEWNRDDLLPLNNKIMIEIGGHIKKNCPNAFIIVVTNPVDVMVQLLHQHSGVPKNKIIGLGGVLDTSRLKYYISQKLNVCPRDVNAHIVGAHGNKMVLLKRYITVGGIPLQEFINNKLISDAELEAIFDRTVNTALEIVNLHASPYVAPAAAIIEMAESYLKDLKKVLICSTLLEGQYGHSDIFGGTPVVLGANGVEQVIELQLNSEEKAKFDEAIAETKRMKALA

[4] = inhibition of 3D7 malaria parasite growth – strain 3D7 (AID 2306);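 also: 0% = DMSO wells and 100% = chloroquine plus artemisinin control wells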; settings: P. falciparum 3D7 erythrocytic growth, LDH absorbance, 72 h; at 2 µM; active compounds read high
[5] = biological target: Calcium-dependent protein kinase 1 (Plasmodium falciparum (isolate 3D7)) (UniProt P62344); experiment: PfCDPK1 kinase inhibitors, biochemical, TCAMS library (AID 1159585; cut-off not given, nearly all actives have IC50 up to about 0.98 µM;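 also: inhibitors leave more ATP so luminescence rises with inhibition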); settings: recombinant PfCDPK1, Kinase-Glo ATP depletion luminescence
Calcium-dependent protein kinase 1 (Plasmodium falciparum (isolate 3D7)), sequence (P62344 whole entry, looked up): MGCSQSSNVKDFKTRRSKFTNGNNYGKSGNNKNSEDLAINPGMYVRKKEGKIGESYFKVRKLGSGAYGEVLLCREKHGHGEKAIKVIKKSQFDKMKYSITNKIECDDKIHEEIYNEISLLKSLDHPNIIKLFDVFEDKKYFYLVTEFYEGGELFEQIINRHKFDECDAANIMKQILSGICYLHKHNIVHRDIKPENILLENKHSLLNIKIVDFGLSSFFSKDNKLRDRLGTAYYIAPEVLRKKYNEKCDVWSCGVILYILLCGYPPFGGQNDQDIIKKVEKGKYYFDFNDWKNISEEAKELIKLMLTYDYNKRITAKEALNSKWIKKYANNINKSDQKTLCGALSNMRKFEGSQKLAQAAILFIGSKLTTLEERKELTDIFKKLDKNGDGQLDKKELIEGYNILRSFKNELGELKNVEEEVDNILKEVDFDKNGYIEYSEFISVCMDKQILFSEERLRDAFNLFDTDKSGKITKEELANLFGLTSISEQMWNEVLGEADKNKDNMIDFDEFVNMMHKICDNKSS

[6] = biological target: Plasmodium falciparum protein kinase 6 (PK6, PF3D7_1337100) (UniProt Q8IDW1); experiment: PfPK6 kinase inhibitors, biochemical, TCAMS library (AID 1159586); settings: recombinant PfPK6, Kinase-Glo ATP depletion luminescence
Plasmodium falciparum protein kinase 6 (PK6, PF3D7_1337100), sequence (Q8IDW1 1-305): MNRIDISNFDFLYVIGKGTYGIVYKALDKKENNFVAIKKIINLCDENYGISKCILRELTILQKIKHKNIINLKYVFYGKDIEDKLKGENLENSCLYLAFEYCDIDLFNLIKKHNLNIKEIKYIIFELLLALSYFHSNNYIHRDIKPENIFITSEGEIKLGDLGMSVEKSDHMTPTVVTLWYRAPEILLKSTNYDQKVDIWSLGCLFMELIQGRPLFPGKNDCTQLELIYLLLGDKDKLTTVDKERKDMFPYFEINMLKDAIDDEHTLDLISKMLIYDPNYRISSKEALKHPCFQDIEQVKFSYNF

[7] = biological target: Protein kinase 7 (PK7), Plasmodium falciparum 3D7 (PF3D7_0213400) (UniProt Q7YTF7); experiment: inhibition of Plasmodium PK7 catalytic activity – biochemical, TCAMS antimalarial set, Kinase-Glo luminescence (AID 1159587); settings: recombinant PfPK7, Kinase-Glo ATP depletion luminescence
Protein kinase 7 (PK7), Plasmodium falciparum 3D7 (PF3D7_0213400), sequence (Q7YTF7 1-343): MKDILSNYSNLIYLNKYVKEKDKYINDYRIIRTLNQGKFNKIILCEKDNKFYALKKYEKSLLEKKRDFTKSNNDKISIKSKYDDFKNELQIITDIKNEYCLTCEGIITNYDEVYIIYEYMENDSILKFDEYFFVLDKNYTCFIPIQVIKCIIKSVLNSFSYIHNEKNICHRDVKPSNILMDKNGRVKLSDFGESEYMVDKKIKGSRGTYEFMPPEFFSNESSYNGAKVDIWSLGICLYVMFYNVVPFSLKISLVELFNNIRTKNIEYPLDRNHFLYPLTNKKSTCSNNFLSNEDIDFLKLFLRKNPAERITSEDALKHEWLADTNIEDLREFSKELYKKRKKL

[8] = biological target: Calcium-dependent protein kinase 4 (Plasmodium falciparum (isolate 3D7)) (UniProt Q8IBS5); experiment: PfCDPK4 kinase inhibitors, biochemical, TCAMS library (AID 1159588; cut-off not given, nearly all actives have IC50 up to about 0.91 µM); settings: recombinant PfCDPK4, Kinase-Glo ATP depletion luminescence
Calcium-dependent protein kinase 4 (Plasmodium falciparum (isolate 3D7)), sequence (Q8IBS5 whole entry, looked up): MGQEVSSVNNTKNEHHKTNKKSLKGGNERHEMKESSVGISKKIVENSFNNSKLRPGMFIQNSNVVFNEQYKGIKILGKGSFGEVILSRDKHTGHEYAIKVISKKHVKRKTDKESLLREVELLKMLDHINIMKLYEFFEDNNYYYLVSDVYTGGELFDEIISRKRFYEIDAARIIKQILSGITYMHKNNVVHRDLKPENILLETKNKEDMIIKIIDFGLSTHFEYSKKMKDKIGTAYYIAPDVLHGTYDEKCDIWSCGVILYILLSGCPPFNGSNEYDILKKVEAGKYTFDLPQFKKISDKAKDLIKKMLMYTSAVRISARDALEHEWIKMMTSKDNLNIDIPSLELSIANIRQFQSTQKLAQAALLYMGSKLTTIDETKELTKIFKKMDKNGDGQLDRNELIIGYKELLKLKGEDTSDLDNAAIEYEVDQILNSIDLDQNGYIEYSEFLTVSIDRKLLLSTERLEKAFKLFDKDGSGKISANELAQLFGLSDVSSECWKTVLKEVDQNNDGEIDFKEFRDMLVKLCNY

CCCc1ccc(C2CCN(CCCCNC(=O)c3ccc(NC(=O)c4ccc(Cl)cc4)cc3)CC2)cc1
active: growth inhibition [1] 100% | growth inhibition [4] 100%
inactive: inhibition [2] 39% | inhibition [3] 1% | outcome [5] | outcome [6] | outcome [7] | outcome [8]

COc1ccc(CCNc2nc(NCCc3cnc[nH]3)nc(NCc3cccc4ccccc34)n2)cc1OC
inactive: growth inhibition [1] 16% | inhibition [2] 2% | inhibition [3] 3% | outcome [5] | outcome [6] | outcome [7] | outcome [8]
active: growth inhibition [4] 98%

Cc1cc(N2CCOCC2)nc2ccc(NC(=O)c3cccc([N+](=O)[O-])c3)cc12
active: growth inhibition [4] 97%
inactive: growth inhibition [1] 37% | inhibition [2] 0% | inhibition [3] 0% | outcome [5] | outcome [6] | outcome [7] | outcome [8]

COc1cc(Cc2cnc(N)nc2N)cc(OCCCCCC(=O)O)c1OC
inactive: growth inhibition [1] 2% | inhibition [2] -16% | inhibition [3] -4% | outcome [5] | outcome [6] | outcome [7] | outcome [8]
active: growth inhibition [4] 95%

COc1ccc(CN2CCC(N3CC(c4ccccc4)(c4ccccc4)OCC3=O)C2)c(O)c1 (stereo not drawn)
active: growth inhibition [4] 96%
inactive: growth inhibition [1] 27% | inhibition [2] 10% | inhibition [3] 3% | outcome [5] | outcome [6] | outcome [7] | outcome [8]

Cc1cccc2[nH]c(-c3ccc(-c4ccc(NC(=O)Nc5cccc(C#N)c5)cc4)cc3)nc12
active: growth inhibition [1] 100% | growth inhibition [4] 101%
inactive: inhibition [2] 28% | inhibition [3] 6% | outcome [5] | outcome [6] | outcome [7] | outcome [8]

COc1ccc2nccc([C@@H](O)CN3CCC(NCc4ccc5cccc(O)c5n4)CC3)c2n1
active: growth inhibition [4] 94%
inactive: growth inhibition [1] 13% | inhibition [2] 8% | inhibition [3] 2% | outcome [5] | outcome [6] | outcome [7] | outcome [8]

Cc1ccc(CN2CCCN(Cc3cccc(NC(=O)c4ccc(Cl)c(Cl)c4)c3)CC2)cc1
inactive: growth inhibition [1] 18% | inhibition [2] 32% | inhibition [3] -1% | outcome [5] | outcome [6] | outcome [7] | outcome [8]
active: growth inhibition [4] 96%

Cc1ccc(NC(=O)c2ccc3ncccc3c2)cc1OC1CCN(Cc2ccc(F)cc2)C1 (stereo not drawn)
inactive: growth inhibition [1] 28% | inhibition [2] 11% | inhibition [3] 3% | outcome [5] | outcome [6] | outcome [7] | outcome [8]
active: growth inhibition [4] 83%

COc1ccc(CNC(=O)NC2CCN(c3ccnc(Nc4ccc(OC)cc4)n3)C2)cc1 (stereo not drawn)
inactive: inhibition [2] 27% | inhibition [3] 1% | outcome [5] | outcome [6] | outcome [7] | outcome [8]
active: growth inhibition [1] 80% | growth inhibition [4] 87%

COc1cc(CN2CCC(CO)(Cc3cccc(C(F)(F)F)c3)CC2)c(Cl)cc1O
active: growth inhibition [1] 64% | growth inhibition [4] 99%
inactive: inhibition [2] 12% | inhibition [3] 6% | outcome [5] | outcome [6] | outcome [7] | outcome [8]

CCC(C)(C)c1ccc(S(=O)(=O)Nc2ccc(Cl)c(OCCN3CCCCC3)c2)cc1
inactive: inhibition [3] 0% | outcome [5] | outcome [6] | outcome [7] | outcome [8]
active: growth inhibition [1] 93% | inhibition [2] 100% | growth inhibition [4] 88%

CC1(CCc2ccccc2)N=C(N)N(Cc2ccccc2)C(=O)C1c1ccc(Cl)c(Cl)c1 (stereo not drawn)
active: growth inhibition [1] 96% | inhibition [2] 100% | growth inhibition [4] 97%
inactive: inhibition [3] -4% | outcome [5] | outcome [6] | outcome [7] | outcome [8]

COc1ccc(Br)cc1/C=C/C(=O)Nc1ccc(C2CCCN(C)C2)cc1 (stereo not drawn)
inactive: growth inhibition [1] 35% | inhibition [2] 18% | inhibition [3] -2% | outcome [5] | outcome [6] | outcome [7] | outcome [8]
active: growth inhibition [4] 100%

O=C(NCC1CCC(C(=O)NC2CCCc3ccccc32)CC1)c1ccc(O)c(-c2cccc([N+](=O)[O-])c2)c1 (stereo not drawn)
active: growth inhibition [1] 97% | growth inhibition [4] 99%
inactive: inhibition [2] 2% | inhibition [3] -2% | outcome [5] | outcome [6] | outcome [7] | outcome [8]

COc1ccc2nc(C)cc(Nc3ccc(Oc4ccc(Cl)c5ccccc45)c(Cl)c3)c2c1
inactive: inhibition [3] -2% | outcome [5] | outcome [6] | outcome [7] | outcome [8]
active: growth inhibition [1] 100% | inhibition [2] 83% | growth inhibition [4] 100%

Cc1ccccc1C(=O)Nc1cccc(-c2nc3ncccn3c2C)c1
inactive: inhibition [2] -5% | inhibition [3] 1% | outcome [5] | outcome [6] | outcome [7] | outcome [8]
active: growth inhibition [1] 94% | growth inhibition [4] 94%

COc1ccc2nccc([C@@H](O)CN3CCC(NC(=O)c4cc5ccccc5[nH]4)CC3)c2c1
active: growth inhibition [1] 55% | growth inhibition [4] 96%
inactive: inhibition [2] 19% | inhibition [3] -3% | outcome [5] | outcome [6] | outcome [7] | outcome [8]

O=C(/C=C/c1ccc(Cl)c(Cl)c1)NCCCCCCN1CCN(C(=O)Nc2ccc(F)c(Cl)c2)CC1
active: growth inhibition [4] 86%
inactive: growth inhibition [1] 2% | inhibition [2] 40% | inhibition [3] -7% | outcome [5] | outcome [6] | outcome [7] | outcome [8]

CCC(CCON1C(N)=NC(N)=NC1(C)C)c1ccc(Cl)cc1 (stereo not drawn)
active: growth inhibition [1] 95% | inhibition [2] 66% | growth inhibition [4] 94%
inactive: inhibition [3] 1% | outcome [5] | outcome [6] | outcome [7] | outcome [8]

Cc1ccc(Cc2c(N)nc3nc(N)nc(N)c3c2C)cc1
inactive: growth inhibition [1] 8% | inhibition [3] 4% | outcome [5] | outcome [6] | outcome [7] | outcome [8]
active: inhibition [2] 59% | growth inhibition [4] 95%

COc1ccc2nccc([C@@H](O)CN3CCC(NC(=O)c4cc5c(Cl)cc(Cl)cc5[nH]4)CC3)c2c1
inactive: inhibition [2] 22% | inhibition [3] -3% | outcome [5] | outcome [6] | outcome [7] | outcome [8]
active: growth inhibition [1] 98% | growth inhibition [4] 100%

O=C(CCN1CCCCC1)Nc1ccc(Nc2nccc(NCC(O)c3ccccc3)n2)cc1 (stereo not drawn)
active: growth inhibition [1] 60% | growth inhibition [4] 102%
inactive: inhibition [2] 18% | inhibition [3] -1% | outcome [5] | outcome [6] | outcome [7] | outcome [8]

COc1cccc(Cc2c(C)nc3nc(N)nc(N)c3c2C)c1
inactive: growth inhibition [1] 1% | inhibition [3] -2% | outcome [5] | outcome [6] | outcome [7] | outcome [8]
active: inhibition [2] 65% | growth inhibition [4] 95%

CC(=O)Oc1c(C2CCN(CCCCNC(=O)c3ccc(NC(=O)c4ccc(Cl)cc4)cc3)CC2)ccc2ccccc12
active: growth inhibition [1] 92% | growth inhibition [4] 101%
inactive: inhibition [2] 24% | inhibition [3] -6% | outcome [5] | outcome [6] | outcome [7] | outcome [8]

COc1cccc(C(=O)Nc2sc3c(c2C(N)=O)CCCC3)c1OC
inactive: growth inhibition [1] 8% | inhibition [2] 6% | inhibition [3] -2% | outcome [5] | outcome [6] | outcome [7] | outcome [8]
active: growth inhibition [4] 99%

CN(C)CCNCc1cccc(-c2ccc3c(Nc4ccc(F)cc4Cl)ccnc3c2)c1
active: growth inhibition [1] 98% | growth inhibition [4] 102%
inactive: inhibition [2] 17% | inhibition [3] 1% | outcome [5] | outcome [6] | outcome [7] | outcome [8]

CCN1CCN(CCCCNc2c3ccccc3nc3ccccc23)CC1
inactive: growth inhibition [1] -5% | inhibition [2] 22% | inhibition [3] 8% | outcome [5] | outcome [6] | outcome [7] | outcome [8]
active: growth inhibition [4] 100%

Cc1[nH]nc2ccc(-c3cc(OC[C@@H](N)Cc4ccccc4)cnc3-c3ccccc3OCc3cccc(F)c3)cc12
inactive: inhibition [3] -2% | outcome [5] | outcome [6] | outcome [7] | outcome [8]
active: growth inhibition [1] 91% | inhibition [2] 55% | growth inhibition [4] 91%

CC(C)C[C@H](Nc1ccnc(NCC2CCCCC2)n1)C(=O)Nc1ccccc1
active: growth inhibition [4] 87%
inactive: growth inhibition [1] 42% | inhibition [2] 6% | inhibition [3] 2% | outcome [5] | outcome [6] | outcome [7] | outcome [8]

O=C(Nc1cccc(Cl)c1Cl)NC1CCN(Cc2cccc(O)c2)CC1
inactive: growth inhibition [1] 1% | inhibition [2] 1% | inhibition [3] -1% | outcome [5] | outcome [6] | outcome [7] | outcome [8]
active: growth inhibition [4] 98%

CS(=O)(=O)c1ccc(-c2cnc(N)c(-c3ccc(O)cc3)c2)cc1
inactive: inhibition [2] 38% | inhibition [3] 2% | outcome [5] | outcome [6] | outcome [7] | outcome [8]
active: growth inhibition [1] 94% | growth inhibition [4] 84%

COc1cccc(NC(=O)[C@H](C)n2c(=O)[nH]c3ccccc3c2=O)c1
active: growth inhibition [1] 92% | growth inhibition [4] 100%
inactive: inhibition [2] 8% | inhibition [3] -3% | outcome [5] | outcome [6] | outcome [7] | outcome [8]

COc1cc2nccc(Nc3cccc(Oc4ccccc4)c3)c2cc1OC
inactive: inhibition [2] 25% | inhibition [3] -2% | outcome [5] | outcome [6] | outcome [7] | outcome [8]
active: growth inhibition [1] 95% | growth inhibition [4] 102%

O=C(Nc1cccc(CN2CCCN(CC3CCCCC3)CC2)c1)c1ccc(Cl)c(Cl)c1
inactive: growth inhibition [1] 15% | inhibition [2] 39% | inhibition [3] 7% | outcome [5] | outcome [6] | outcome [7] | outcome [8]
active: growth inhibition [4] 91%

COc1c(C2CCN(CCCCNC(=O)c3ccc(-c4ccc(Cl)cc4)c(OCCN(C)C)c3)CC2)ccc2c1CCCC2
active: growth inhibition [1] 86% | inhibition [2] 100% | growth inhibition [4] 101%
inactive: inhibition [3] 2% | outcome [5] | outcome [6] | outcome [7] | outcome [8]

CCc1cccc(NC(=O)/C=C/c2ccc3c(c2)CN(C)CC3)c1
inactive: inhibition [2] 8% | inhibition [3] -1% | outcome [5] | outcome [6] | outcome [7] | outcome [8]
active: growth inhibition [1] 91% | growth inhibition [4] 94%

COc1ccc(Br)cc1/C=C/C(=O)Nc1cccc(C2CCCN(C)C2)c1 (stereo not drawn)
active: growth inhibition [4] 99%
inactive: growth inhibition [1] 30% | inhibition [2] 12% | inhibition [3] 1% | outcome [5] | outcome [6] | outcome [7] | outcome [8]

CCOC(=O)c1cn(CC)c2cc(F)c(OC3C[C@@H]4CC[C@@]3(C)C4(C)C)cc2c1=O (stereo partly drawn)
active: growth inhibition [1] 70% | growth inhibition [4] 91%
inactive: inhibition [2] -7% | inhibition [3] -1% | outcome [5] | outcome [6] | outcome [7] | outcome [8]

Cc1cc(NC(=O)Nc2ccc(C#N)cc2)c2ccccc2n1
active: inhibition [2] 88% | growth inhibition [4] 100%
inactive: growth inhibition [1] 49% | inhibition [3] -2% | outcome [5] | outcome [6] | outcome [7] | outcome [8]

COc1cc(NCC(C)CNCc2cn(Cc3ccccc3)c3ccccc23)nc2ccccc12 (stereo not drawn)
active: growth inhibition [1] 55% | growth inhibition [4] 90%
inactive: inhibition [2] 21% | inhibition [3] -6% | outcome [5] | outcome [6] | outcome [7] | outcome [8]
